Results: PubChem BioAssay AID1159580 (chemical genetic matrix, 2015)
Several values for one entry are separate records, joined by “and”; a condition that tells them apart may be missing. Identical values can stand only once. Out of some 5,500 compounds screened, about 2,000 (36%) were called active. Another 18% or so got no clear call; they are omitted. Rule as the data show it: active = normalized growth mostly below about 0.91 (no sharp cut-off); inconclusive = no clear call, values can overlap the other calls; inactive = mostly above about 0.92. The list shows a part of the results.

Experiment: chemical genetic growth profiling, strain panel (AID 1159580);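 also: tested at 20 µM; growth read once vehicle control cultures reached saturation at 30 °C; 1 = growth at the plate median or of vehicle wells; lower values mean less growth of the strain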
Conditions: S. cerevisiae deletion strains, growth OD

Measured: normalized growth

O=C(Nc1ccc([N+](=O)[O-])cc1Cl)c1cc(Cl)ccc1O
active: locus YAL021C, strain ccr4, stronger effect = lower value 0.798 | locus YBL061C, strain skt5, stronger effect = lower value 0.818 | locus YBR009C, strain hhf1, stronger effect = lower value 0.896 | locus YBR023C, strain chs3, stronger effect = lower value 0.757 | locus YBR231C, strain swc5, stronger effect = lower value 0.69 | locus YBR279W, strain paf1, stronger effect = lower value 0.748 | locus YCL016C, strain dcc1, stronger effect = lower value 0.458 | locus YCL029C, strain bik1, stronger effect = lower value 1.15 [resistant] | locus YDL005C, strain med2, stronger effect = lower value 1.09 [resistant] | locus YDL035C, strain GPR1, stronger effect = lower value 0.856 | locus YDL040C, strain nat1, stronger effect = lower value 0.681 | locus YDR101C, strain arx1, stronger effect = lower value 1.22 [resistant] | locus YDR137W, strain rgp1, stronger effect = lower value 0.18 | locus YDR150W, strain NUM1, stronger effect = lower value 0.878 | locus YDR159W, strain sac3, stronger effect = lower value 0.785 | locus YDR162C, strain NBP2, stronger effect = lower value 0.832 | locus YDR195W, strain ref2 1.24 [resistant] | locus YER002W, strain NOP16, stronger effect = lower value 0.884 | locus YER015W, strain faa2, stronger effect = lower value 0.901 | locus YER016W, strain bim1, stronger effect = lower value 0.772 | locus YER111C, strain swi4, stronger effect = lower value 1.16 [resistant] | locus YGL167C, strain pmr1, stronger effect = lower value 0.606 | locus YGL240W, strain doc1, stronger effect = lower value 0.6 | locus YHR013C, strain ard1, stronger effect = lower value 0.627 | locus YHR079C, strain IRE1 (second series), stronger effect = lower value 1.14 [resistant] | locus YIL073C, strain SPO22, stronger effect = lower value 1.59 [resistant] | locus YIR030C, strain dcg1, stronger effect = lower value 1.14 [resistant] | locus YJL095W, strain BCK1 (second series), stronger effect = lower value 0.91 | locus YJL166W, strain qcr8, stronger effect = lower value 0.758
inactive: locus YAL026C, strain drs2, stronger effect = lower value 0.931 | locus YAL030W, strain snc1, stronger effect = lower value 0.937 | locus YAL040C, strain CLN3, stronger effect = lower value 0.969 | locus YBR021W, strain FUR4, stronger effect = lower value 0.898 | locus YBR171W, strain sec66, stronger effect = lower value 1.01 | locus YBR229C, strain ROT2, stronger effect = lower value 0.991 | locus YCL011C, strain gbp2, stronger effect = lower value 0.944 | locus YCL061C, strain MRC1 (second series), stronger effect = lower value 0.999 | locus YCL069W, strain vba3, stronger effect = lower value 0.959 | locus YCR088W, strain abp1, stronger effect = lower value 0.97 | locus YDL074C, strain BRE1, stronger effect = lower value 0.895 | locus YDL101C, strain DUN1, stronger effect = lower value 0.983 | locus YDL185W, strain tfp1, stronger effect = lower value 1.01 | locus YDL192W, strain arf1, stronger effect = lower value 1.01 | locus YDR001C, strain nth1, stronger effect = lower value 0.989 | locus YDR069C, strain doa4, stronger effect = lower value 1.03 | locus YDR297W, strain sur2, stronger effect = lower value 0.938 | locus YDR318W, strain mcm21, stronger effect = lower value 1.03 | locus YDR334W, strain swr1, stronger effect = lower value 0.981 | locus YDR335W, strain msn5, stronger effect = lower value 0.997 | locus YDR363W, strain ESC2, stronger effect = lower value 0.95 | locus YDR388W, stronger effect = lower value 0.989 | locus YDR392W, strain spt3, stronger effect = lower value 0.828 | locus YDR502C, strain sam2, stronger effect = lower value 1.02 | locus YEL003W, strain gim4, stronger effect = lower value 1.07 | locus YEL037C, strain rad23, stronger effect = lower value 1.01 | locus YEL061C, strain CIN8 (second series), stronger effect = lower value 1 | locus YEL061C, strain CIN8, stronger effect = lower value 0.965 | locus YER110C, stronger effect = lower value 0.934 | locus YER155C, strain BEM2 (second series), stronger effect = lower value 0.985 | locus YER155C, strain BEM2, stronger effect = lower value 0.99 | locus YER167W, strain BCK2, stronger effect = lower value 0.929 | locus YFR010W, strain ubp6, stronger effect = lower value 0.959 | locus YGL078C, strain dbp3, stronger effect = lower value 1.01 | locus YGL086W, strain mad1, stronger effect = lower value 0.954 | locus YGL173C, strain kem1, stronger effect = lower value 0.994 | locus YGL227W, strain vid30, stronger effect = lower value 0.997 | locus YGL248W, strain PDE1, stronger effect = lower value 0.932 | locus YGL253W, strain hxk2, stronger effect = lower value 0.933 | locus YGR078C, strain PAC10, stronger effect = lower value 0.948 | locus YGR135W, strain pre9, stronger effect = lower value 1.03 | locus YGR252W, strain gcn5, stronger effect = lower value 1.01 | locus YHR027C, strain rpn1, stronger effect = lower value 0.944 | locus YHR030C, strain SLT2, stronger effect = lower value 0.922 and 0.995 | locus YHR079C, strain IRE1, stronger effect = lower value 0.981 | locus YHR094C, strain hxt1, stronger effect = lower value 1.05 | locus YHR129C, strain ARP1, stronger effect = lower value 0.944 | locus YHR142W, strain chs7, stronger effect = lower value 0.967 | locus YHR200W, strain rpn10, stronger effect = lower value 1 | locus YIL066C, strain RNR3, stronger effect = lower value 0.9 | locus YIL125W, strain kgd1, stronger effect = lower value 1 | locus YJL092W, strain hpr5, stronger effect = lower value 0.965 | locus YJL095W, strain BCK1, stronger effect = lower value 0.91 and 1 | locus YJL115W, strain asf1, stronger effect = lower value 1.05 | locus YJL129C, strain trk1, stronger effect = lower value 1.13 | locus YJL134W, strain LCB3, stronger effect = lower value 0.978 | locus YJL154C, strain vps35, stronger effect = lower value 0.979 | locus YJL164C, strain tpk1, stronger effect = lower value 0.952 | locus YJL168C, strain set2, stronger effect = lower value 0.996 | locus YJL187C, strain SWE1 (second series), stronger effect = lower value 0.903 | locus YJR043C, strain POL32, stronger effect = lower value 0.929 | locus YJR066W, strain TOR1, stronger effect = lower value 0.904
